In assay [1] the target is Luciferin 4-monooxygenase (Photinus pyralis) (UniProt P08659). Nature of the assay: qHTS assay to identify small molecule inhibitors of firefly luciferase (AID 1224835). Further: nearly all actives have a fitted effect of over 25% in size. Further: potency means the concentration at half of the fitted maximal effect. The procedure, abridged:
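Biochemical qHTS: compounds run as interplate titrations against purified firefly enzyme, with D-luciferin and ATP each at its KM concentration. Light output recorded by CCD imaging.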
A general note: qHTS replaces the single test concentration by a dilution series.

Assay [2] is described as follows: qHTS assay to identify small molecule agonists of the constitutive androstane receptor (CAR) signaling pathway - cell viability counter screen (AID 1224836). Further: nearly all actives have a fitted effect of over 45% in size. Further: potency means the concentration at half of the fitted maximal effect. The procedure, abridged:
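23 h treatment, 37 C, 5% CO2. Cell line: HepG2 stably expressing hCAR with a CYP2B6-2.2kb construct. Co-treatment: PK11195, 0.75 uM final. Read-out: CellTiter-Fluor fluorescence intensity.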

The nature of assay [3]: qHTS assay to identify small molecule antagonists of the constitutive androstane receptor (CAR) signaling pathway - cell viability counter screen (AID 1224837). Further: nearly all actives have a fitted effect of over 45% in size. Further: potency means the concentration at half of the fitted maximal effect. In short, it runs like this:
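Counter screen run in HepG2-CYP2B6-hCAR cells: 4 hr settle, compound titration (15 concentrations) with 50 nM CITCO, 23 hr at 37 C/5% CO2, CellTiter-Fluor fluorescence.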

In assay [4] the target is Nuclear receptor subfamily 1 group I member 3 (Homo sapiens) (UniProt Q14994). Nature of the assay: qHTS assay to identify small molecule antagonists of the constitutive androstane receptor (CAR) signaling pathway (AID 1224838).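 Further: HepG2 cells stably expressing hCAR with CYP2B6 luciferase reporter stimulated by CITCO; nearly all actives have a fitted effect of over 40% in size.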 Further: potency means the concentration at half of the fitted maximal effect. The procedure, abridged:
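Cell line: HepG2 double-stable for hCAR and CYP2B6-2.2kb reporter. Agonist: CITCO, 50 nM final. Compounds: 15 concentrations, 24 h, 37 C. Detection: ONE-Glo luminescence.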

Assay [5] has the same target. Nature of the assay: qHTS assay to identify small molecule agonists of the constitutive androstane receptor (CAR) signaling pathway (AID 1224839).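 Further: HepG2 cells stably carrying human CAR and a CYP2B6 luciferase reporter; nearly all actives have a fitted effect of over 15% in size.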 The procedure, abridged: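 Compounds tested at 15 concentrations on HepG2 cells stably harbouring hCAR and CYP2B6-2.2kb reporter constructs, co-treated with PK11195 (0.75 uM final), 24 h at 37 C; luminescent reporter signal quantified.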

The nature of assay [6]: qHTS assay to identify small molecule antagonists of the estrogen related receptor signaling pathway with the pleiotropic PPARgamma coactivator (PGC) from Tox21 10K library - cell viability counter screen (AID 1224840; active means well fitted cell-killing curve with a large enough effect in the repeat runs, not every such curve was filed as active; further: nearly all actives have a fitted effect of over 40% in size; further: potency means the concentration at half of the fitted maximal effect). In short, it runs like this: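 Following seeding of 2,000 PGC/ERR cells/well and 6 hours' incubation, test compounds were delivered in DMSO. The plates then sat 17.5 hours at 37 C before a fluorogenic live-cell protease reagent (CellTiter-Fluor) was read after 30 min.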

Assay [7] can be described thus: qHTS assay to identify small molecule antagonists of the estrogen related receptor signaling pathway with the pleiotropic PPARgamma coactivator (PGC) from Tox21 10K library (AID 1224841; call rule not given here; further: actives are mostly falling curves and most rising ones were filed inactive; nearly all actives have a fitted effect of over 50% in size). The procedure, abridged: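 qHTS antagonist format: PGC/ERR cells, 2k/well, compound in DMSO by pin transfer after 6 h attachment, 18 h treatment at 37 C, One-Glo luminescence read at 30 min.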

A short description of assay [8]: qHTS assay to identify small molecule agonists of the estrogen related receptor signaling pathway with the pleiotropic PPARgamma coactivator (PGC) from Tox21 10K library (AID 1224842). Further: nearly all actives have a fitted effect of over 15% in size. The procedure, abridged:
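PGC/ERR reporter cell line, 2,000 cells per well, incubated 6 h at 37 C before 23 nL compound in DMSO was added. After 18 h at 37 C, One-Glo luminescence read following 30 min at room temperature.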

Assay [9] deals with Thyrotropin receptor (Homo sapiens) (UniProt P16473). Put plainly: qHTS assay to identify small molecule agonists of the thyroid stimulating hormone receptor (TSHR) signaling pathway (AID 1224843; calls by dose curve; further: nearly all actives have a fitted effect of over 45% in size). In short, it runs like this: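 Steps: seed 800 TSHR-HEK293 cells per well; add test compound and hold 30 min at ambient temperature; dispense cAMP-d2 then anti-cAMP cryptate; incubate 1 h at ambient; measure fluorescence intensity.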
Sequence of Thyrotropin receptor (Homo sapiens) (P16473 whole entry, looked up): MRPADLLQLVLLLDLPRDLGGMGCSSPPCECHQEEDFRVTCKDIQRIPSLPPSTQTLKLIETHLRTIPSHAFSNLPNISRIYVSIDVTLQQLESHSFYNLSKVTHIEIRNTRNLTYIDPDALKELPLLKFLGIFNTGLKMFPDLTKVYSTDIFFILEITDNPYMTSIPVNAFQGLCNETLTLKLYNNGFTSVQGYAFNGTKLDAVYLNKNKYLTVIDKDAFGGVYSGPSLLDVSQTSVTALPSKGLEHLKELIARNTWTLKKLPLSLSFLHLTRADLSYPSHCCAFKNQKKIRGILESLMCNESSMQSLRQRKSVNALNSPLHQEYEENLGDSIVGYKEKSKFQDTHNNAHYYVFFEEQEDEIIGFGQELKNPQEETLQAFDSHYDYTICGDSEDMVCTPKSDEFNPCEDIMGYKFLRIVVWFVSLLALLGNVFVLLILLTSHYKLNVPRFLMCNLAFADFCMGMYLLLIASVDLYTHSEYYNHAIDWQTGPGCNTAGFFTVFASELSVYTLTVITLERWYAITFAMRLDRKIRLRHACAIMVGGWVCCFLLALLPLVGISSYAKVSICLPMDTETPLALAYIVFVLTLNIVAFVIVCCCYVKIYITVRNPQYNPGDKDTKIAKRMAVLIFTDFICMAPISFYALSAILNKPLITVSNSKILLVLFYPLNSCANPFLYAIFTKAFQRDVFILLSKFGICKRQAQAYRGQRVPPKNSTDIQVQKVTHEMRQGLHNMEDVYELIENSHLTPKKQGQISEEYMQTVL

Assay [10] in a line: qHTS assay to identify small molecule agonists of the hypoxia (HIF-1) signaling pathway - cell viability counter screen (AID 1224844; calls by dose curve; further: nearly all actives have a fitted effect of over 50% in size; further: potency means the concentration at half of the fitted maximal effect). The procedure, abridged:
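Cells (HRE-bla ME-180, 2,000 per well) sat 5 hrs at 37C, got compound for 17 hrs, were read for CCF4-AM FRET, and were finally lysed with CellTiter-Glo for a 30 min room-temperature luminescence read.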

The nature of assay [11]: qHTS assay to identify small molecule agonists of H2AX (AID 1224845; active means well fitted activation curve with a large enough effect in the signal ratio in the repeat runs, not every such curve was filed as active; the % refers to the signal ratio). In short, it runs like this: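 Wild-type CHO-K1 cells, plated overnight, exposed 3hr at 37C to 15 concentrations (0.76% DMSO final). Lysed, then HTRF anti-pH2AX (S139) cryptate and anti-H2AX-d2 antibodies, 24 hr room temperature; 665/620 nm emission read.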
Assay [12] is described as follows: qHTS assay to identify small molecule agonists of the hypoxia (HIF-1) signaling pathway (AID 1224846; active means well fitted activation curve with a large enough effect in the signal ratio in the repeat runs, not every such curve was filed as active; the % refers to the signal ratio). In short, it runs like this: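 A low-serum medium (0.5% dialyzed FBS) holding 2,000 HRE-bla ME-180 cells per well is preincubated for 5 hrs, dosed with compounds by pintool, and kept a further 17 hrs at 37C, 5% CO2 before CCF4-AM FRET detection of beta-lactamase.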

Assay [13] in a line: qHTS assay to identify small molecule antagonists of the estrogen related receptor (ERR) signaling pathway from Tox21 library (AID 1224848). Further: nearly all actives have a fitted effect of over 50% in size. The procedure, abridged: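 Luminescent reporter read-out (ONE-Glo) from NTP's ERR cell line after 18 h treatment at 37 C with DMSO-dissolved Tox21 compounds; cells pre-plated 6 h beforehand at 2,000 per well.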
The nature of assay [14]: qHTS assay to identify small molecule agonists of the estrogen related receptor (ERR) signaling pathway from Tox21 library (AID 1224849; calls by dose curve; further: nearly all actives have a fitted effect of over 15% in size). The conditions noted are these: ERR reporter cell line, ONE-Glo luciferase, 18 h; at 92.4 µM (top of the series). The procedure, abridged: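 Screening used an NTP-provided ERR luciferase cell line. Compounds in DMSO were added 6 h after seeding and left 18 h at 37 C before a 30 min ONE-Glo step and luminescence reading.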

A short description of assay [15]: qHTS RealTime-Glo MT Cell Viability Assay in HepG2 cells - 24 hour (AID 1224867). Further: nearly all actives have a fitted effect of over 50% in size. Further: potency means the concentration at half of the fitted maximal effect. The procedure, abridged: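 Cell number in HepG2 cultures estimated from NanoLuc luminescence generated by metabolic reduction of a prosubstrate by living cells. The homogeneous, nonlytic format allowed repeated reads at 0, 8, 16, 24, 32 and 40 h of compound exposure.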
A short description of assay [16]: qHTS RealTime-Glo MT Cell Viability Assay in HEK293 cells - 32 hour (AID 1224868). Further: nearly all actives have a fitted effect of over 50% in size. Further: potency means the concentration at half of the fitted maximal effect. In short, it runs like this: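 Homogeneous bioluminescent viability format in HEK293 cells (600 cells/well). Following 5 h at 37 C/5% CO2, 23 nL compound was pintooled; the signal was measured repeatedly during 40 h incubation.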
A short description of assay [17]: A CellTox Green Cytotoxicity Assay to monitor cytotoxicity in HEK293 cells - 0 hour (AID 1224869). Further: nearly all actives have a fitted effect of over 50% in size. In short, it runs like this: (§1)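 Fluorescence intensity, read at 0, 8, 16, 24, 32 and 40 h of compound treatment, reflected dye binding to DNA of dead HEK293 cells; compounds (23 nL, DMSO) were added 5 h after plating cells with reagent.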
The nature of assay [18]: qHTS RealTime-Glo MT Cell Viability Assay in HepG2 cells - 40 hour (AID 1224870). Further: nearly all actives have a fitted effect of over 50% in size. Further: potency means the concentration at half of the fitted maximal effect. The procedure, abridged:
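HepG2 cells (600/well) mixed with RealTime-Glo MT reagent, settled 5 h at 37 C/5% CO2 before compound addition. Nonlytic NanoLuc luminescence from viable-cell prosubstrate reduction read repeatedly during 40 h treatment at 37 C.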

Assay [19] in a line: A CellTox Green Cytotoxicity Assay to monitor cytotoxicity in HEK293 cells - 40 hour (AID 1224871). Further: nearly all actives have a fitted effect of over 45% in size. Further: potency means the concentration at half of the fitted maximal effect. The procedure, abridged: as §1
Assay [20] can be described thus: qHTS assay to identify small molecule agonists of H2AX - cell viability counter screen (AID 1224847; calls by dose curve; further: nearly all actives have a fitted effect of over 30% in size; further: potency means the concentration at half of the fitted maximal effect). The procedure, abridged:
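Compounds tested at 15 concentrations were incubated 3 hr at 37C with wild-type CHO-K1 cells; cellular ATP-based luminescence (CellTiter-Glo) indicated viability.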

SMILES strings stand for the structures. Several values for one entry are separate records, joined by “and”; a condition that tells them apart may be missing. Identical values can stand only once. Values without a mark were called inactive. Results filed as inconclusive are left out. Activity calls are given as the source filed them. Unless noted, the call rests on the fitted dose curve; in most records, active means well fitted curve in the direction sought with a large enough effect in the repeat runs; inconclusive means weak or mixed curves; inactive means no such curve, though single readings can be large; an effect the other way counts as inactive or inconclusive.
On the % scale 0 is the no-effect control and ±100 the full control effect.

Sequence of Nuclear receptor subfamily 1 group I member 3 (Homo sapiens) (Q14994 whole entry, looked up): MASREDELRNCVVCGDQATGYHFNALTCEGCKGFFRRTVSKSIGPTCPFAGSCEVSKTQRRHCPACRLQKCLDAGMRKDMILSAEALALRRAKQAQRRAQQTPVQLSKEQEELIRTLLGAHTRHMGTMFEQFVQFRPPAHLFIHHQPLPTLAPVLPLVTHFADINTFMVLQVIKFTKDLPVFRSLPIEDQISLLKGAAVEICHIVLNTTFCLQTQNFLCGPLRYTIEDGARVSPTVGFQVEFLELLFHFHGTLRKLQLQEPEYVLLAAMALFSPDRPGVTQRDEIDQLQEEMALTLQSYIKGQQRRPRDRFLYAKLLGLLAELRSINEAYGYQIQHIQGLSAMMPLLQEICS
Sequence of Luciferin 4-monooxygenase (Photinus pyralis) (P08659 whole entry, looked up): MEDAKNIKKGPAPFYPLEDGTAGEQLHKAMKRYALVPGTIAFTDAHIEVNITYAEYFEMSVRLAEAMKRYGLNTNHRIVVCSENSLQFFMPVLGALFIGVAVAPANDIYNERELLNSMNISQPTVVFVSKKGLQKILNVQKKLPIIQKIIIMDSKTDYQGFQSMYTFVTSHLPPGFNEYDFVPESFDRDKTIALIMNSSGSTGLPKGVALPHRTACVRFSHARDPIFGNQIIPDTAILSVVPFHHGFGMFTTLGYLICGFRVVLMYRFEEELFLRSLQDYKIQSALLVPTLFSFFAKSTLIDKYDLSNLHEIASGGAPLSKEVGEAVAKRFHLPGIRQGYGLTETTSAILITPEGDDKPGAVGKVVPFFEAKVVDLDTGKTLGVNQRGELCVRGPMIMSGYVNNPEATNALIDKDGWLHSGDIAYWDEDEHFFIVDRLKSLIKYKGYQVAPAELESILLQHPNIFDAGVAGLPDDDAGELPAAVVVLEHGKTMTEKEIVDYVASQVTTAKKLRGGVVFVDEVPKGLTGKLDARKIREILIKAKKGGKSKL

Regarding `Cc1cccc2cccnc12`, the Potency entry in assay [1], in assay [2], in assay [3], in assay [4], in assay [5] and in assay [6] was “inactive” in each case. Also, the Potency result in assay [7], in assay [8], in [9], in [10], in assay [11] and in assay [12] was “inactive” in each case. The Potency entry in [13], in assay [15], in assay [16], in [17], in assay [18] and in assay [19] was “inactive” each time. The activity change, positive = activation in [14] is 0.0767%.

Take `OC/C=C/CO`: the Potency entry in assay [1], in [2], in assay [3], in assay [4], in assay [5] and in assay [6] was “inactive” in each case. Besides, the Potency result in assay [9], in assay [10], in [11], in assay [12], in assay [20] and in [15] was “inactive” in each case. In addition, the Potency result in assay [16], in assay [18] and in assay [19] was “inactive” throughout.

On to `ClCCl`, for which the Potency result in [1], in assay [2], in assay [3], in assay [4], in assay [5] and in assay [6] was “inactive” each time. Besides, the Potency entry in assay [10], in assay [11], in [12], in assay [20], in [15] and in assay [16] was “inactive” each time. Also, the Potency result in assay [17], in assay [18] and in [19] was “inactive” throughout.

As to `CN(C)c1ccc(C(=C2C=CC(=[N+](C)C)C=C2)c2ccc(N(C)C)cc2)cc1`, the Potency in assay [1] was 17.7 µM (active) and 35.6 µM (active) and 17.4 µM (active); in assay [2], 7.66 µM (active) and 6.86 µM (active) and 5.96 µM (active); in assay [3], 8.59 µM (active) and 7.7 µM (active) and 5.31 µM (active); in [4] it was 27.2 µM (active) and 27.3 µM (active) and 13.3 µM (active); in assay [6], 9.64 µM (active) and 4.33 µM (active) and 11.9 µM (active); in assay [10], 19.4 µM (active) and 54.9 µM (active). Also, the Potency in assay [20] was 3.17 µM (active) and 12.7 µM (active) and 13.9 µM (active); in assay [15] it was 24.4 µM (active) and 24.5 µM (active) and 10.7 µM (active); in [16] it was 2.74 µM (active) and 6.92 µM (active) and 2.39 µM (active); in [18], 34.5 µM (active) and 43.6 µM (active) and 26.8 µM (active); in assay [19] it was 21.9 µM (active) and 21.3 µM (active). In addition, the Potency entry in assay [5] is “inactive”.

In the case of `CCCCCCOC(=O)C(C)CC` (configuration not stated), the Potency result in assay [1], in [2], in assay [3], in assay [4], in assay [5] and in assay [6] was “inactive” in each case. Besides, the Potency result in assay [7], in [8], in assay [9], in [10], in [11] and in [12] was “inactive” throughout. The Potency entry in assay [20], in assay [16], in assay [17], in assay [18] and in [19] was “inactive” in each case. Moreover, in assay [14], the activity change, positive = activation was 0.0288%.

In the case of `Clc1sc(Cl)c(Cl)c1Cl`, the Potency entry in assay [1], in [2], in assay [3], in assay [4], in [5] and in assay [6] was “inactive” in each case. In addition, the Potency entry in assay [7], in [8], in [9], in assay [10], in assay [11] and in [12] was “inactive” each time. In addition, the Potency entry in assay [20], in [13], in assay [15], in [16], in [17] and in assay [18] was “inactive” in each case. Moreover, the Potency result in assay [19] is “inactive”. The activity change, positive = activation in assay [14] was 4.94%.

Consider `CC(C)(C)NSc1nc2ccccc2s1`, for which the Potency in assay [1] was 18.1 µM (active). The Potency result in [2], in assay [3], in [4], in assay [5], in assay [6] and in assay [9] was “inactive” each time. Moreover, the Potency entry in assay [10], in assay [11], in assay [20], in assay [16], in assay [18] and in assay [19] was “inactive” in each case.

Values taken from PubChem BioAssay (Tox21).
